Test results reported in PubChem BioAssay AID1347426 (Functional Genomics Laboratory (NCATS/FGL), 2020).
About 1,400 (4.5%) of roughly 31,000 sequences were called active. The full list was thinned out, with actives kept by preference. A number with no mark means an inactive call.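 How the source made its calls: active means median seed-adjusted z-score above 1 or below -1; inactive means the rest.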

Assay: Novel Modifiers of Survival Motor Neuron (SMN) Protein: Gene Identification via Genome-wide siRNA Screen;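 further: luminescence tracks full-length SMN protein made from the SMN2 reporter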
Conditions: HEK293T SMN2-luciferase reporter, siRNA knockdown, 72 h; actives lie on both sides
In short: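 siRNA screen, 10418 genes ×3 siRNAs; 1 pmol/well, lipid reverse transfection into HEK293T SMN2-luc reporter line. 72 h, 37 °C, 5% CO2; ONE-Glo readout. Data: neg-ctrl normalized, log10, MAD; hit = MAD >1.0 or < -1.0.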

**Q.** With CGAUGAACAUGUUAGACAUTT against AZIN1 as the sequence, how does the median seed-adjusted z-score read?
**A.** -1.14 (active)

**Q.** With GAACCUAUCUGAUCGGCAATT against RFX3 as the sequence, how does the median seed-adjusted z-score read?
**A.** 0.17

**Q.** With CCAGGACAUUCGAAAGCGATT against TRAF4 as the sequence, how does the median seed-adjusted z-score read?
**A.** -1.16 (active)

**Q.** With GCAUCAACUUUGUGCAUGATT against PLTP as the sequence, how does the median seed-adjusted z-score read?
**A.** 1.09 (active)

**Q.** With GCAGCUCAACGGCAAAGAATT against RBM14 as the sequence, how does the median seed-adjusted z-score read?
**A.** -0.0317

**Q.** For GAGUUAUGCAAGACAGUAUTT against MYSM1, which median seed-adjusted z-score is on record?
**A.** -0.116

**Q.** For GGAAUAUAAUAAGCGAAGATT against TAOK1, which median seed-adjusted z-score is on record?
**A.** -0.0533

**Q.** With CUCACAUAAUCAUAAUAGATT against ZNF41 as the sequence, how does the median seed-adjusted z-score read?
**A.** 0.342

**Q.** Which median seed-adjusted z-score does the source give for AACUGAACAUAGCAGAAUUTT against ZNF85 here?
**A.** -1.01 (active)

**Q.** For GUGCAUCUCUUGACAAUUUTT against LIPI, which median seed-adjusted z-score is on record?
**A.** 0.65

**Q.** Which median seed-adjusted z-score does the source give for GAAUCCGGAUGAGUACUAUTT against PHF17 here?
**A.** 1.01 (active)

**Q.** For CCUGAACAUUGGACCCUGUTT against CPSF1, which median seed-adjusted z-score is on record?
**A.** 3.29 (active)

**Q.** With GGAUCAAUGUGACGGAGAATT against EMILIN2 as the sequence, how does the median seed-adjusted z-score read?
**A.** 0.726

**Q.** With GAAAGAGCCUGUUACCUAUTT against ACTR1A as the sequence, how does the median seed-adjusted z-score read?
**A.** 1.28 (active)

**Q.** For AGAACAACCUGGACUAUAUTT against PPP5C, which median seed-adjusted z-score is on record?
**A.** 0.473

**Q.** Which median seed-adjusted z-score does the source give for ACAGGCCUGUGAAACCCUATT against PEX5 here?
**A.** -0.0414

**Q.** Which median seed-adjusted z-score does the source give for GCCUCUAAGAGCUGAGAGATT against PRSS33 here?
**A.** -0.588

**Q.** For GCUCGGAUAUGCUCCAGGATT against TMPRSS5, which median seed-adjusted z-score is on record?
**A.** 1.25 (active)

**Q.** With AGAACUGCGUGACUAUACATT against ZNF417 as the sequence, how does the median seed-adjusted z-score read?
**A.** 0.0205

**Q.** With CACUCGUUCCGGUUCCUUUTT against ZNF439 as the sequence, how does the median seed-adjusted z-score read?
**A.** -0.26

**Q.** For CAAUUCUUAUUGACUCAUATT against IFNA1, which median seed-adjusted z-score is on record?
**A.** -0.625

**Q.** With CGGGCUCCGUAGUCACAUUTT against NAALADL1 as the sequence, how does the median seed-adjusted z-score read?
**A.** -0.0444

**Q.** With CGACCGUGGUGACAUGAUUTT against LRP3 as the sequence, how does the median seed-adjusted z-score read?
**A.** -1.05 (active)

**Q.** With CAUGGAAAAUGAUGACGAATT against PPP4R2 as the sequence, how does the median seed-adjusted z-score read?
**A.** 0.211

**Q.** For CCCAACAACUGGUAUCUUUTT against CD33, which median seed-adjusted z-score is on record?
**A.** -0.355

**Q.** For CAAUGUCCAGGGUAUCAUUTT against HAO2, which median seed-adjusted z-score is on record?
**A.** 0.039

**Q.** For GGAAUUCCGUAAAAGCAUUTT against HOXC13, which median seed-adjusted z-score is on record?
**A.** -0.318

**Q.** For GGCAGAGCCUGACCACUUUTT against LOC100137047-PLA2G4B, which median seed-adjusted z-score is on record?
**A.** -0.022

**Q.** Which median seed-adjusted z-score does the source give for CAAGUUCCUUAACAAGGAATT against EIF2B4 here?
**A.** 0

**Q.** For GCCCGUCUAUGACAAGAAATT against RELB, which median seed-adjusted z-score is on record?
**A.** 1.16 (active)

**Q.** With GGACUCAGCAGGAUACAAUTT against FOXJ2 as the sequence, how does the median seed-adjusted z-score read?
**A.** -0.627

**Q.** Which median seed-adjusted z-score does the source give for UAGGGAAGCUGAAAGUGCATT against OXER1 here?
**A.** -0.471

**Q.** For CCGCUUCACAGGUAGUUAATT against NUP93, which median seed-adjusted z-score is on record?
**A.** 1.01 (active)

**Q.** Which median seed-adjusted z-score does the source give for CCAGAAAACUUGCGAAACATT against RFX4 here?
**A.** -0.0226

**Q.** With CAGUGGAUAUCUUGACCUATT against LDHA as the sequence, how does the median seed-adjusted z-score read?
**A.** 0.401

**Q.** With CCACAUGCUUCAAACAUCATT against TOR1A as the sequence, how does the median seed-adjusted z-score read?
**A.** -0.231

**Q.** For GAACUAAGCACUACUCUAATT against DRP2, which median seed-adjusted z-score is on record?
**A.** -0.0555

**Q.** Which median seed-adjusted z-score does the source give for UGAACCUUGUGAUAGAUGATT against SNRPG here?
**A.** -3.09 (active)

**Q.** With GAGCUACAUUACUAAGUCATT against ZNF223 as the sequence, how does the median seed-adjusted z-score read?
**A.** 0.367

**Q.** With GGACUCUACUGCUAAAGUATT against TBC1D8B as the sequence, how does the median seed-adjusted z-score read?
**A.** -0.985

**Q.** For CGAAUGCAUCAGAUCAACATT against UBA2, which median seed-adjusted z-score is on record?
**A.** 0.694

**Q.** With GGAGCGCAAGAUCACCUUATT against SSTR1 as the sequence, how does the median seed-adjusted z-score read?
**A.** 0.285

**Q.** For CGUUCGACCUGAUCGCAAATT against ODZ2, which median seed-adjusted z-score is on record?
**A.** -0.0233

**Q.** Which median seed-adjusted z-score does the source give for GCUCCAGUCUUUUCGCAAATT against DSG4 here?
**A.** -0.0211

**Q.** With GUAUCAAUCUAGAGCACAATT against MYOZ2 as the sequence, how does the median seed-adjusted z-score read?
**A.** 0.315

**Q.** For GGGACUCUGUAUUCCCUCUTT against WFDC2, which median seed-adjusted z-score is on record?
**A.** -0.466

**Q.** Which median seed-adjusted z-score does the source give for GAGGGUCUCUUCUUAAGUATT against CAD here?
**A.** 2.37 (active)

**Q.** Which median seed-adjusted z-score does the source give for GGAUGUCUAGAUUACAUUUTT against PDE12 here?
**A.** 0.422

**Q.** Which median seed-adjusted z-score does the source give for GAAGAGUGGUACUACCAGATT against BACE2 here?
**A.** 0.0853

**Q.** Which median seed-adjusted z-score does the source give for GCGGAACACGAAGAAGUAATT against TMPRSS11E here?
**A.** 0.0512

**Q.** For CGGGAGUGGUUUUCAGAGATT against APOC1, which median seed-adjusted z-score is on record?
**A.** 0

**Q.** With CGAUGUAUGACGAGGAAAATT against BTNL3 as the sequence, how does the median seed-adjusted z-score read?
**A.** 0

**Q.** With CGUAGUAUAUUAACAAGUATT against MKKS as the sequence, how does the median seed-adjusted z-score read?
**A.** 1.03 (active)

**Q.** Which median seed-adjusted z-score does the source give for CCUCAACUCGUGAAGAAGATT against GPRC5A here?
**A.** -0.56

**Q.** For GCAAUGCACUGACGGAUAUTT against EFEMP1, which median seed-adjusted z-score is on record?
**A.** 0.0157

**Q.** With GCAACUUCUUAAGACUAAATT against DBR1 as the sequence, how does the median seed-adjusted z-score read?
**A.** 0.438

**Q.** For CCAGCAUCCCUAGCUCAGATT against SYVN1, which median seed-adjusted z-score is on record?
**A.** -1.41 (active)

**Q.** With GCACAAGACGAACUCAGUATT against UBE2J2 as the sequence, how does the median seed-adjusted z-score read?
**A.** -0.341

**Q.** Which median seed-adjusted z-score does the source give for GCAGAAGGCUCAGUAGCUATT against NAT5 here?
**A.** -0.0124

**Q.** With CUGGAAUGGUUGUCUGGUATT against SERTAD1 as the sequence, how does the median seed-adjusted z-score read?
**A.** 0.376

**Q.** With GAAUGAUCGUGAUCCUCGUTT against AHCTF1 as the sequence, how does the median seed-adjusted z-score read?
**A.** -0.501

**Q.** With GUGAAGAUGUGGUCCUGAATT against PTK2B as the sequence, how does the median seed-adjusted z-score read?
**A.** 1.71 (active)

**Q.** For CCAUGUGAGUGUAAGCAGUTT against ZNF490, which median seed-adjusted z-score is on record?
**A.** 0.00954

**Q.** With CCAGCUUAGUUCAAUAUGATT against GABRA4 as the sequence, how does the median seed-adjusted z-score read?
**A.** 0.549

**Q.** For AGAACUUCAUGGACAUAGATT against CNR1, which median seed-adjusted z-score is on record?
**A.** 0.0359

**Q.** Which median seed-adjusted z-score does the source give for CCAUAACGGUGGAUGAGUATT against MPPED2 here?
**A.** 0.418

**Q.** For CAUCAUGACAUGUAUGAUUTT against PAFAH1B3, which median seed-adjusted z-score is on record?
**A.** -0.381

**Q.** Which median seed-adjusted z-score does the source give for GAGAAAGUGUGAACUUACATT against XRCC2 here?
**A.** 0

**Q.** With CAAACUAUCUCUGAAAAUATT against TRYX3 as the sequence, how does the median seed-adjusted z-score read?
**A.** 2.3 (active)
